Hit rate of the full screen: of about 360,000 compounds, about 2,200 (0.61%) were called active. The full list was thinned out, with actives kept by preference. Unmarked numbers belong to inactive results.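 The calls were made as follows: active = inhibition above a per-plate cutoff, the plate's mean sample inhibition plus 3 SD (cut at about 24% in these data); inactive = the rest.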

A short description of the assay: nonselective inhibitors of ATP calcium response in CHO-K1, primary screen, counter-screen for M1 antagonist project, cell-based, Fluo-8 calcium fluorescence, full deck, 1536-well (AID 602250).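 Also: 0% = DMSO plus EC80 ATP and 100% = DMSO alone without ATP.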 Particulars: CHO-K1 parental, ATP-induced calcium, Fluo-8 fluorescence; at 3 µM; active compounds read high. (In general: Counterscreens check selectivity or assay interference.)
As for `CCC(=O)OC(Cc1ccccc1)(c1ccccc1)C(C)CN(C)C` (stereo not given), the inhibition is 25.3% (active).

For the compound `CN1CCN(Cc2ccc(OC(F)(F)F)cc2)CC1`, the inhibition was -3.91%.

Turning to `CN(C)S(=O)(=O)c1cc(C(=O)N2CCC(C(=O)O)(c3ccccc3)CC2)ccc1Cl`, the inhibition was -5.53%.

Consider `CN(C)CC1Oc2ccccc2OC1(O)c1ccccc1` (stereo not given), for which the inhibition is -2.02%.

With `OC1/C(=C/c2ccc(C(F)(F)F)cc2)N2CCC1CC2` (stereo not given), the inhibition was -10.6%.

In general, inhibition refers to the change of the read-out against control, counted positive when it falls.

Values taken from PubChem BioAssay AID602250 (The Scripps Research Institute Molecular Screening Center, 2012).
